Experimental data as given in the supplement of paper PMC10127200.
Where a name gives a salt, the structure may show the parent alone.

Columns and labels:
Assay in all cases: Euclidean distance of Cell Painting phenotypic profile (signed KS, 77 features) to DMSO centroid (dimensionless distance); 5 or 10 uM (library dependent); higher = stronger phenotypic change vs DMSO (phenoactivity)
Conditions in all cases: 48 h
786-O = tested on: 786-O
In short: (§1)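 Library compounds were applied at 10 or 5 uM, depending on the library, with 0.1% DMSO final, for 48 h to five cancer lines and a healthy fibroblast line. After staining, cells were imaged confocally at 20X across 9 fields per well, and Harmony extracted 77 features, each scored as a signed Kolmogorov-Smirnov statistic against vehicle wells on the same plate. Phenoactivity is the Euclidean distance between each profile and the median vehicle profile, with profiles first plate-position corrected, correlation-weighted and averaged over replicates at the top dose.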

A549 = tested on: A549
In short: as §1

DU145 = tested on: DU145
In short: as §1

FB = tested on: FB
In short: as §1

HEPG2 = tested on: HEPG2
In short: as §1

OVCAR4 = tested on: OVCAR4
In short: as §1

Structure (SMILES)	Euclidean distance (786-O)	Euclidean distance (A549)	Euclidean distance (DU145)	Euclidean distance (FB)	Euclidean distance (HEPG2)	Euclidean distance (OVCAR4)
C[C@@H](N)[C@H]1CC[C@H](C(=O)Nc2ccncc2)CC1	3.12	3.33	3.45	2.59	1.02	3.15
CN(C)CCc1c[nH]c2ccc(C[C@H]3COC(=O)N3)cc12 [Zolmitriptan]	1.26	1.23	1.25	0.876	0.663	1.74
N[C@@H](CCC(=O)N[C@@H](CS)C(=O)NCC(=O)O)C(=O)O [Glutathione]	1.52	1.12	1.48	1.03	0.978	1.55
OC(CN1CCN(c2cccc(Cl)c2)CC1)C(c1ccccc1)c1ccccc1 (stereo not drawn)	1.08	1.33	0.908	1.03	0.858	1.16
CN1CCC(=C2c3ccccc3CC(=O)c3sccc32)CC1 [Ketotifen Fumarate]	0.851	0.639	0.639	1.17	0.589	1.2
C[C@H](CCC(=O)O)[C@H]1CC[C@H]2[C@@H]3[C@H](O)C[C@@H]4C[C@H](O)CC[C@]4(C)[C@H]3C[C@H](O)[C@]12C [Cholic acid]	1.14	0.83	0.953	0.727	0.875	1.12
CC(C)(C)c1ccc(C(O)CCCN2CCC(C(O)(c3ccccc3)c3ccccc3)CC2)cc1 (stereo not drawn) [Terfenadine]	1.05	4.51	1.53	1.18	1.05	1.52
C[C@@H](Nc1cc(F)cc(F)c1)c1cc(C(=O)N(C)C)cc2c(=O)cc(N3CCOCC3)oc12	2.04	1.94	1.72	2.79	0.984	2.9
C=CC(=O)Nc1cccc(Oc2nc(Nc3ccc(N4CCN(C)CC4)cc3)nc3ccsc23)c1	4.18	3.94	2.73	3.64	3.85	3.57
CC1(C)CCC(C)(C)c2cc(NC(=O)c3ccc(C(=O)O)cc3)ccc21 [Tamibarotene]	1.13	1.55	1.77	3	0.884	1.24
CCc1nn(CCCN2CCN(c3cccc(Cl)c3)CC2)c(=O)n1CCOc1ccccc1 [Nefazodone hydrochloride]	1.29	1.42	1.27	1.04	1.67	0.618
CCCOc1ccc2c(c1)CC[C@@H]1[C@@H]2CC[C@]2(C)[C@@H](OC)CC[C@@H]12 [Promestriene]	1.13	0.797	0.94	1.24	0.764	1.01
O=C(/C=C/c1ccc(O)c(O)c1)O[C@@H]1C[C@](O)(C(=O)O)C[C@@H](O)[C@H]1O [Chlorogenic Acid]	1.05	1.05	1.38	1.17	1.21	1.15
COc1ccc(-c2cc(=O)c3c(O)cc(O[C@@H]4O[C@H](CO[C@@H]5O[C@@H](C)[C@H](O)[C@@H](O)[C@H]5O)[C@@H](O)[C@H](O)[C@H]4O)cc3o2)cc1O [Diosmin]	0.665	0.621	1.01	0.778	0.671	0.702
O=C(Nc1cccc(Cl)c1)Nc1ncc(CCNc2ncnc3ccsc23)s1 [SNS-314 Mesylate]	1.07	1.84	0.974	1.73	0.589	1
CO/N=C(\C(=O)N[C@@H]1C(=O)N2C(C(=O)[O-])=C(C[N+]3(C)CCCC3)CS[C@H]12)c1csc(N)n1 [Cefepime Dihydrochloride Monohydrate]	1.34	0.501	0.945	1.1	0.514	0.878
Clc1ccc2c(N3CCN(CCCN4CCN(c5ccnc6cc(Cl)ccc56)CC4)CC3)ccnc2c1 [Piperaquine phosphate]	1.59	1.33	1.11	1.45	0.952	1.25
CC(C)COCC(CN(Cc1ccccc1)c1ccccc1)N1CCCC1 (stereo not drawn) [Bepridil hydrochloride]	1.64	2.55	2.06	1.65	1.94	1.73
NS(=O)(=O)c1cc(Cl)c(Cl)c(S(N)(=O)=O)c1 [Dichlorphenamide]	0.93	0.762	0.774	0.872	0.87	1.01
COc1cc(OC)cc(N(CCNC(C)C)c2ccc3ncc(-c4cnn(C)c4)nc3c2)c1	3.65	3.46	2.34	4.29	3.36	3.1
NCCCC[C@H](N[C@@H](CCc1ccccc1)C(=O)O)C(=O)N1CCC[C@H]1C(=O)O [Lisinopril dihydrate]	1.2	0.621	0.821	0.86	0.746	1.51
CCN(CCO)CCCC(C)Nc1ccnc2cc(Cl)ccc12 (stereo not drawn) [Hydroxychloroquine Sulfate]	3.48	3.08	2.6	5.29	2.92	3.58
COc1ccc(/C=C\c2cc(OC)c(OC)c(OC)c2)cc1O [Combretastatin A4]	3.46	3.33	3.91	2.81	4.14	2.83
